Molecules are shown by their SMILES. “And” between values parts separate entries of the source, which are not always exact repeats. Equal values may be shown once. Inconclusive results are not listed. More than one record can exist for a structure, and the calls need not agree. The source made the active and inactive calls. Unless noted, the call rests on the fitted dose curve.

Assay [1] in a line: Nuclear factor erythroid 2-related factor 2/antioxidant responsive element (Nrf2/ARE) small molecule agonists: qHTS cell viability counter screen in human keratinocytes (AID 1919968; active means well fitted curve in the direction sought with a large enough effect in the repeat runs; an effect the other way counts as inactive or inconclusive; further: nearly all actives have a fitted effect of over 55% in size). The method, boiled down:
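KeratinoSens cells (HaCaT keratinocytes stably carrying an ARE-luciferase reporter) were seeded at 1,500 cells/well and rested 5 h at 37 C/5% CO2. They were then exposed to compounds in DMSO for 23 h. Viability was read by CellTiter-Fluor fluorescence after 1 h.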
In general terms: qHTS replaces the single test concentration by a dilution series.

Assay [2] in a line: Nuclear factor erythroid 2-related factor 2/antioxidant responsive element (Nrf2/ARE) small molecule agonists: luciferase reporter gene qHTS assay in human keratinocytes (AID 1919969). Further: nearly all actives have a fitted effect of over 35% in size. Further: potency means the concentration at half of the fitted maximal effect.
Assay [3] deals with KiSS-1 receptor (Homo sapiens) (UniProt Q969F8). The experiment in a line: Human kisspeptin (KISS1R) small molecule agonists, calcium flux assay in KISS1R-HEK293 cells (AID 1920064; active means well fitted curve in the direction sought with a large enough effect in the repeat runs; an effect the other way counts as inactive or inconclusive). The method, boiled down:
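HEK293 cells stably expressing human KISS1R were plated 18 h at 37 °C, loaded with calcium dye for 1 h at 37 °C, then given compound by pin tool. Fluorescence (Ex/Em 480/540) was read kinetically for 3 min.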
(In general: Calcium assays in cells follow changes in intracellular calcium, usually with a dye or a luminescent sensor.)

Assay [4] is described as follows: G protein-coupled receptor (GPCR) small molecule agonists, calcium flux assay: HEK293 wild type cell line counter screen (AID 1920065). An outline of the steps: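 Cells were plated and cultured 18 h at 37 C/5% CO2, then loaded with calcium dye for 1 h at 37 C. Compounds in DMSO were pin-transferred in agonist mode, and fluorescence (Ex/Em 480/540) was read kinetically for 3 min at 1 s intervals.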

Assay [5] is described as follows: p53 small molecule agonists, cell-based qHTS assay with human liver microsomes (AID 1963577). An outline of the steps:
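p53RE-bla cells, 4,000/well, compound added after 5 h, with human liver microsomes 0.5 mg/mL and NADPH 0.5 mg/mL final; 16 h at 37 C, then LiveBLAzer 2 h RT, fluorescence.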

Assay [6] in a line: p53 small molecule agonists, cell-based qHTS assay with rat liver microsomes (AID 1963578). The method, boiled down:
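p53RE-bla cells, 4,000/well, pre-incubated 5 h, then given compounds plus rat liver microsomes (0.5 mg/mL final) and NADPH (0.5 mg/mL final). Incubation 16 h at 37 C; beta-lactamase reporter read by LiveBLAzer fluorescence after 2 h at room temperature.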

The nature of assay [7]: p53 small molecule agonists, cell-based qHTS assay with human liver microsomes: qHTS cell viability counter screen (AID 1963579). Further: nearly all actives have a fitted effect of over 45% in size. The method, boiled down: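 p53RE-bla cells, 4,000/well, dosed 5 hours after plating, with human liver microsomes (0.5 mg/mL final) plus NADPH (0.5 mg/mL final), 16 hours at 37 C. Viability read as CellTiter-Glo luminescence after 30 min at room temperature.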

A short description of assay [8]: p53 small molecule agonists, cell-based qHTS assay with rat liver microsomes: qHTS cell viability counter screen (AID 1963580). Further: nearly all actives have a fitted effect of over 45% in size. Further: potency means the concentration at half of the fitted maximal effect. An outline of the steps:
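p53RE-bla HCT-116 cells were exposed 16 h at 37 C to compounds with rat liver microsomes (0.5 mg/mL) and NADPH (0.5 mg/mL). Viability was measured in the same wells as ATP content by CellTiter-Glo luminescence.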

Assay [9] in a line: p53 small molecule agonists, cell-based qHTS assay: qHTS cell viability counter screen (AID 1963581). Further: nearly all actives have a fitted effect of over 45% in size. Further: potency means the concentration at half of the fitted maximal effect. The method, boiled down: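 p53RE-bla HCT-116 cells were exposed to compounds for 16 h at 37 C; after the beta-lactamase FRET read in the same wells, CellTiter-Glo was added and luminescence (intracellular ATP) read after 30 min at room temperature.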
A short description of assay [10]: p53 small molecule agonists, cell-based qHTS assay (AID 1963582; active means well fitted activation curve with a large enough effect in the signal ratio in the repeat runs, not every such curve was filed as active; the % refers to the signal ratio). The method, boiled down: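 p53RE-bla beta-lactamase reporter cells rested 5 h at 37 C/5% CO2, then received compounds in DMSO by pin transfer and were incubated 16 h at 37 C. LiveBLAzer B/G FRET substrate was loaded for 2 h at room temperature before fluorescence reading.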
In assay [11] the target is 5-hydroxytryptamine receptor 2A (Homo sapiens) (UniProt P28223). Put plainly: 5-hydroxytryptamine receptor 2A (HTR2A) small molecule antagonists, cell-based qHTS assay (AID 1963586). Further: nearly all actives have a fitted effect of over 45% in size. The method, boiled down: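 Antagonist-mode intracellular calcium assay: DOI (4 nM) added after 5 min compound pre-incubation at room temperature to dye-loaded HTR2A-CHO cells. Fluorescence followed for 3 min, sampled every second.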

Assay [12] shares this target. The experiment in a line: 5-hydroxytryptamine receptor 2A (HTR2A) small molecule agonists, cell-based qHTS assay (AID 1963587). Further: nearly all actives have a fitted effect of over 30% in size. Further: potency means the concentration at half of the fitted maximal effect. An outline of the steps:
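CHO cells stably expressing human HTR2A, plated 18 h, loaded with calcium dye 1 h at 37 C. Agonist mode: compounds added and intracellular calcium fluorescence recorded kinetically for 2 min at 1 sec intervals.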

The target of assay [13] is Muscarinic acetylcholine receptor M1 (Homo sapiens) (UniProt P11229). Put plainly: Cholinergic receptor muscarinic 1 (CHRM1) small molecule antagonists, cell-based qHTS assay (AID 1963588). Further: nearly all actives have a fitted effect of over 40% in size. Further: potency means the concentration at half of the fitted maximal effect. An outline of the steps:
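CHRM1-CHO calcium-flux assay, antagonist mode. Cells were seeded 18 h, dye-loaded 1 h at 37 C and given compound for 5 min at RT, then acetylcholine was added at 50nM. FDSS fluorescence was read 3 min; 15 concentrations, three runs.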

The target is the same in assay [14]. Put plainly: Cholinergic receptor muscarinic 1 (CHRM1) small molecule agonists, cell-based qHTS assay (AID 1963589). Further: nearly all actives have a fitted effect of over 35% in size. The method, boiled down: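 CHO cells stably expressing human CHRM1, seeded 18 h at 37 C/5% CO2, dye-loaded 1 h at 37 C, then given compound in agonist mode; intracellular calcium fluorescence read kinetically at 1 s intervals. Fifteen concentrations, three independent runs.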

The nature of assay [15]: cAMP Responsive Elements (CRE) small molecule agonists, cell-based qHTS assay (AID 1963590). An outline of the steps:
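CRE-bla HEK 293T cells in DMEM with 10% dialyzed FBS, NEAA, pyruvate and 25 mM HEPES were plated 18 h at 37 C/5% CO2, then exposed to compounds in DMSO for 3 h before LiveBLAzer B/G FRET substrate addition.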

The nature of assay [16]: cAMP Responsive Elements (CRE) small molecule antagonists, cell-based qHTS assay (AID 1963591; active means well fitted inhibition curve with a large enough effect in the signal ratio in the repeat runs, not every such curve was filed as active; the % refers to the signal ratio). The method, boiled down:
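CRE-bla HEK293T cells were plated 18 h at 37 °C/5% CO2, pinned with compound in DMSO, then stimulated with NKH477 at 0.25 uM final for 3 h. LiveBLAzer B/G FRET substrate was added and plates incubated 2 h at room temperature.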

The target in assay [17] is Beta-2 adrenergic receptor (Homo sapiens) (UniProt P07550). The experiment in a line: Adrenergic beta2 receptor (ADRB2) small molecule antagonists, cell-based qHTS assay (AID 1963592). Further: series mostly up to about 92 µM; nearly all actives have a fitted effect of over 50% in size. An outline of the steps:
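Cells (CHO, stable ADRB2 overexpression) incubated 18-20hr at 37C; compounds added from DMSO; agonist mix (1nM isoproterenol, 100uM IBMX, 25uM Ro-20-1724) added; 0.5hr RT; d2-cAMP and anti-cAMP-cryptate added; 1hr RT; 665/615 nm read.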

Assay [18] shares this target. Put plainly: Adrenergic beta2 receptor (ADRB2) small molecule agonists, cell-based qHTS assay (AID 1963593).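 Further: CHO cells stably overexpressing human ADRB2.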 The method, boiled down: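 CHO cells stably over-expressing ADRB2 were plated overnight at 37C, then dosed with compounds plus a stimulation mix containing 100uM IBMX and 25uM Ro-20-1724 for 0.5hr at room temperature. cAMP was measured by HTRF competition, 1hr.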

The target of assay [19] is D(2) dopamine receptor (Homo sapiens) (UniProt P14416). The experiment in a line: Dopamine D2 receptor (DRD2) small molecule agonists, cell-based qHTS assay (AID 1963594). Further: nearly all actives have a fitted effect of over 35% in size. An outline of the steps: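 HEK293 cells stably expressing human DRD2, pre-treated with PDE inhibitor Ro20-1724 (0.1 mM final) and compound 10 min at room temperature, then stimulated with NKH477 (200nM […]) for 30 min. cAMP read by HTRF (665/620 nm).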

Assay [20] shares this target. Put plainly: Dopamine D2 receptor (DRD2) small molecule antagonists, cell-based qHTS assay (AID 1963595; active means well fitted inhibition curve with a large enough effect in the signal ratio in the repeat runs, with a control signal flat; the % refers to the signal ratio). The method, boiled down: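 Human DRD2 antagonist qHTS measuring cAMP by HTRF. The cells are exposed to compound for 10 min, then to NKH477 (200 nM) and quinpirole (12 nM) for 30 min at RT, with Ro20-1724 (0.1 mM) present throughout.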

Sequence of Beta-2 adrenergic receptor (Homo sapiens) (P07550 whole entry, looked up): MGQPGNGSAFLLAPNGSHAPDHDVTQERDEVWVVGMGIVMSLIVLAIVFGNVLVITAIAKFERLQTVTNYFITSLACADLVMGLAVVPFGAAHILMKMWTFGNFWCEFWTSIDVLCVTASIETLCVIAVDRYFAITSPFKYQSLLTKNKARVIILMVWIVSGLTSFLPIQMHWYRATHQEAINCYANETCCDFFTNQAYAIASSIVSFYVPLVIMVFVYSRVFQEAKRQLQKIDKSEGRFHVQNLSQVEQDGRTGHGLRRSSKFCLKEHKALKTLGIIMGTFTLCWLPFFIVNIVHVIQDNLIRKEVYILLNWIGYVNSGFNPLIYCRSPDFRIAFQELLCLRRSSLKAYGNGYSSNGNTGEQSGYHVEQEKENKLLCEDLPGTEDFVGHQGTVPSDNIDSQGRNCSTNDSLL
Sequence of KiSS-1 receptor (Homo sapiens) (Q969F8 whole entry, looked up): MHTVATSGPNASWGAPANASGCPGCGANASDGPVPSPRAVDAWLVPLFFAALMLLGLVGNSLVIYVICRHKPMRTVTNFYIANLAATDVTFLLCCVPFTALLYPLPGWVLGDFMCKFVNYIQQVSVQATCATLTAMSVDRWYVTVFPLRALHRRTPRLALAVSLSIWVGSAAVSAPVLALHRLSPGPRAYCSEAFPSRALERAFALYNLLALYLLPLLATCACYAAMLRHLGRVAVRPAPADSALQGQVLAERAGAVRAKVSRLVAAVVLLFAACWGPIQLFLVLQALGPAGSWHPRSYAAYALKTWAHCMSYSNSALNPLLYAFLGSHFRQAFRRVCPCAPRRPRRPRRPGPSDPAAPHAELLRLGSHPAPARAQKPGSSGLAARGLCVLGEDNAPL
Sequence of 5-hydroxytryptamine receptor 2A (Homo sapiens) (P28223 whole entry, looked up): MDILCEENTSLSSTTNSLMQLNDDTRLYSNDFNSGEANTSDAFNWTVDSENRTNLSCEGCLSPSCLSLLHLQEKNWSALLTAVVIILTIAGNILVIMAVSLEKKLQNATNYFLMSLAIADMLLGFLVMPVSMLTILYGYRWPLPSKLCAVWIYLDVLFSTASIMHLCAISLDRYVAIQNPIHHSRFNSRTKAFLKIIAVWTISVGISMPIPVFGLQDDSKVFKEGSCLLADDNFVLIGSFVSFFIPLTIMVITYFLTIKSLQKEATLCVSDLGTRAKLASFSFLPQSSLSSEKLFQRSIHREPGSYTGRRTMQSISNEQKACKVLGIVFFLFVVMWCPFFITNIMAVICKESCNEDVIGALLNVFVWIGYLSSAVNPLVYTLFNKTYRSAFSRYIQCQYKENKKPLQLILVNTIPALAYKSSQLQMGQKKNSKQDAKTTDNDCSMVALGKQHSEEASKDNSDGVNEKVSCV
Sequence of D(2) dopamine receptor (Homo sapiens) (P14416 whole entry, looked up): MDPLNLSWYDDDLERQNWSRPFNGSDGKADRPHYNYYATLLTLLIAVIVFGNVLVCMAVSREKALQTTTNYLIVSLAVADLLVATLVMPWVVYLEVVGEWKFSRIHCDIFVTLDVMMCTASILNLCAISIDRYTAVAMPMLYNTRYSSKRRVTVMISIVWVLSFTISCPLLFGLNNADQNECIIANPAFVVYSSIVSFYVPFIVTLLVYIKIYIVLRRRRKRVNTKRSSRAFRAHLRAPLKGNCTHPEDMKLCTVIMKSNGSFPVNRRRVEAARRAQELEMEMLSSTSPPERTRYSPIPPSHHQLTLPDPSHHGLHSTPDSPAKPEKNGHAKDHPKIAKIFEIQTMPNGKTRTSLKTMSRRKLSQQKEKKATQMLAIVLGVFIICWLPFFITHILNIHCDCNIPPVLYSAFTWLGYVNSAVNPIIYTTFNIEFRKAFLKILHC
Sequence of Muscarinic acetylcholine receptor M1 (Homo sapiens) (P11229 whole entry, looked up): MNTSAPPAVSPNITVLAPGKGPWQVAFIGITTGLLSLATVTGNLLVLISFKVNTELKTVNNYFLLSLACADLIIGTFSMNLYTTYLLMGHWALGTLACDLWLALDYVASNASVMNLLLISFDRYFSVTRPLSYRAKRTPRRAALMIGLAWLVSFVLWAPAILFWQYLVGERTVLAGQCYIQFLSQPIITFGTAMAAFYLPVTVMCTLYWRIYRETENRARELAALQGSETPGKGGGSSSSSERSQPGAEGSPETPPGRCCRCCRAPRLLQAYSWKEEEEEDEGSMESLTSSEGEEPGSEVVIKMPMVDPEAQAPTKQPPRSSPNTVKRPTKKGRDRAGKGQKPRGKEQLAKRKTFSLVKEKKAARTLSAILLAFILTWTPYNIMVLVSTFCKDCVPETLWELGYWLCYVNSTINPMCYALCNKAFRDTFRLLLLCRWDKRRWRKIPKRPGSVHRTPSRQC

In the case of `Cc1ccccc1Cl`, the Potency entry in assay [1], in assay [2], in assay [3], in assay [4], in assay [5] and in assay [6] was “inactive” each time. In addition, the Potency result in assay [7], in assay [8], in assay [9], in assay [10], in assay [11] and in assay [12] was “inactive” each time. Further, the Potency result in [13], in assay [14], in assay [15], in assay [16], in assay [17] and in [18] was “inactive” in each case. In [19], the Potency result was “inactive”.
`O=S(=O)(O)c1ccc2nc(-c3ccccc3)[nH]c2c1`: the Potency result in assay [1], in assay [2], in assay [5], in [10], in assay [11] and in [12] was “inactive” throughout. The Potency result in assay [13], in assay [14], in assay [15], in assay [16], in assay [17] and in assay [18] was “inactive” in each case. For the same molecule, the Potency result in [19] and in [20] was “inactive” each time. In addition, the Potency in assay [8] is 15.5 µM (active).
As to `COCCOCCOC`, the Potency result in [1], in [2], in assay [3], in assay [4], in assay [5] and in assay [6] was “inactive” each time. Also, the Potency result in assay [7], in [8], in assay [10], in [11], in [12] and in assay [13] was “inactive” in each case. Besides, the Potency result in assay [14], in [15], in assay [16], in assay [17], in [18] and in assay [19] was “inactive” in each case. Besides, the Potency result in assay [20] is “inactive”. The Potency in assay [9] was 145 nM (active) and inactive.
Take `[O-]/[N+](=N\O)c1ccccc1`: the Potency entry in assay [1], in assay [4], in [5], in assay [6], in assay [7] and in assay [8] was “inactive” each time. Further, the Potency result in assay [10], in assay [11], in assay [12], in [13], in assay [14] and in [15] was “inactive” each time. The Potency entry in [16], in [17], in [19] and in [20] was “inactive” throughout. In assay [2], the Potency is 68 µM (active) and 34.4 µM (active).
As to `CCNc1cccc(C)c1`, the Potency result in [1], in assay [2], in assay [3], in assay [4], in assay [5] and in [6] was “inactive” throughout. The Potency result in assay [7], in assay [8], in assay [9], in [10], in assay [11] and in [12] was “inactive” throughout. In addition, the Potency result in [13], in assay [14], in [15], in assay [16], in assay [17] and in assay [18] was “inactive” throughout. Besides, the Potency result in assay [19] and in assay [20] was “inactive” in each case.
Consider `NC1CCCCC1`, for which the Potency entry in assay [1], in assay [2], in assay [4], in [7], in assay [8] and in assay [9] was “inactive” throughout. Also, the Potency entry in [11], in assay [15], in assay [16], in assay [17], in assay [18] and in [19] was “inactive” each time. In addition, the Potency result in [20] is “inactive”. Also, the Potency was 1.96 µM (active) and inactive in assay [12]; “inactive and 4.7 nM (active)” in assay [13].
As for `CCCCOCCOCCSC#N`, the Potency result in assay [1], in assay [2], in assay [6], in [7], in assay [8] and in assay [9] was “inactive” each time. Also, the Potency entry in assay [10], in assay [11], in [12], in assay [13], in [14] and in assay [15] was “inactive” throughout. Besides, the Potency entry in [16], in assay [17], in [18], in assay [19] and in [20] was “inactive” in each case.
Consider `CC(O)C(=O)O` (configuration not stated), for which the Potency entry in assay [1], in assay [2], in [4], in assay [5], in [7] and in assay [8] was “inactive” in each case. For the same molecule, the Potency result in [9], in assay [10], in assay [15], in assay [16], in [17] and in assay [18] was “inactive” in each case. The Potency entry in assay [19] and in assay [20] was “inactive” throughout.
